Compound activity as filed in PubChem BioAssay.
hgDAF12 agonist – H. glycines DAF-12 receptor agonists, primary screen, cell-based, luminescence, HEK293, GAL4 fusion, UAS-luciferase. Nuclear hormone receptor DAF-12 (Heterodera glycines), GAL4 fusion. HEK293 GAL4-hgDAF12 UAS-luciferase reporter, agonist luminescence; normalized to butyrate control. activation, % at 6.8 µM. 370,000 compounds, 1.8% hits. AID 687014, 2013;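 active = activation above a cutoff set at the mean of all screened compounds plus 3 SD, cut at about 10% in these data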
GAA850 FXN act – FXN promoter activators, primary screen, cell-based, luciferase luminescence, HEK293 lucGAA850; HEK293 lucGAA850 FXN promoter luciferase reporter, 24 h; percent of 10 µM SAHA response; activation, % at 6 µM; 360,000 compounds, 0.56% hits;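 active = activation above the average of all compounds screened plus 3 SD, cutoff fixed separately per campaign, cut at about 7.5% in these data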
DAX1 inh-1 – DAX1 (NR0B1) inhibitors on StAR promoter, primary screen, cell-based, luminescence, SF-1 (NR5A1), full-length DAX-1. HEK293T StAR-luciferase reporter, SF-1/DAX-1 repression relief. inhibition, % at 6.8 µM. 370,000 compounds, 1.1% hits. AID 652010, 2013;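 active = inhibition above the mean over all tested compounds plus 3 SD, cut at about 3.6% in these data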;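 also: higher inhibition means more luminescence from relief of DAX-1 repression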
hcDAF12 agonist – H. contortus DAF-12 nuclear receptor activators, primary screen, cell-based, luminescence, HEK293, lit1-tk-luc reporter; 370,000 compounds, 1.4% hits; HEK293 hcDAF-12 lit1-tk-luc reporter; 0% DMSO, 100% Δ7-dafachronic acid; activation, % at 6.8 µM;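 active = activation above the mean of all tested compounds plus 3 SD, cut at about 5.5% in these data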
ssDAF-12 act – S. stercoralis DAF-12 nuclear receptor activators, primary screen, cell-based, luminescence, HEK293, GRIP1 co-expression, lit1-tk-luc. activation, % at 6.8 µM. AID 652126, 2013. HEK293 ssDAF-12/GRIP1 lit1-tk-luc reporter; % of 3 µM dafachronic acid response. 370,000 compounds, 1% hits. Nuclear hormone receptor DAF-12 (Strongyloides stercoralis);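 active = activation above the mean over all tested compounds plus 3 SD, cut at about 0.9% in these data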
DAX1 inh-2 – DAX1 (NR0B1) inhibitors, primary screen, cell-based, HEK293, Gal4-DAX1, luciferase luminescence; Nuclear receptor subfamily 0 group B member 1 (Homo sapiens), P51843; HEK293 Gal4-DAX1 luciferase reporter; inhibition, % at 6.75 µM; 340,000 compounds, 0.99% hits;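 active = inhibition above the mean over all tested compounds plus 3 SD, cut at about 4.2% in these data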;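 also: inhibition shows as a rise in luminescence from relieved DAX1 repression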
DAX1 inh confirm – DAX1 (NR0B1) inhibitors relieving SF-1 repression, confirmation, cell-based, luminescence, HEK293T, full-length DAX-1, SF-1 activated StAR promoter | shares compounds with DAX1 inh-1 | HEK293T StAR-promoter luciferase reporter, SF-1/DAX-1 repression | inhibition, % at 6.8 µM | 2,400 compounds, 87% hits;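 active = inhibition above the average of every tested compound plus 3 SD, cut at about 3.8% in these data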
Target sequence (P51843 whole entry, looked up): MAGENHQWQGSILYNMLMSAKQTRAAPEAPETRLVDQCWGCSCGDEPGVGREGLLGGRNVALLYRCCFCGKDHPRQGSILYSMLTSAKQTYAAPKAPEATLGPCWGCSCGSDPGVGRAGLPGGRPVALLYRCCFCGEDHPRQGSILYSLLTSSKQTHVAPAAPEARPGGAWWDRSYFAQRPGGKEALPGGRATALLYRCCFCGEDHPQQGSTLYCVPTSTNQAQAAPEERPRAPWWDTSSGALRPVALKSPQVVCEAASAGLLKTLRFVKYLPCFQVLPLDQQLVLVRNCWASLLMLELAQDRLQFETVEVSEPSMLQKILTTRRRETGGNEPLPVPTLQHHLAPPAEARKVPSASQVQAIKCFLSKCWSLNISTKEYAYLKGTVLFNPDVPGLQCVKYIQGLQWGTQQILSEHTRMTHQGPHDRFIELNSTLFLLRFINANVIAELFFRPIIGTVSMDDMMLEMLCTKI
SF1 mutant ctr – StAR reporter signal changes without DAX1, counter-screen for DAX1 inhibitor project, cell-based, luminescence, AF-2 mutant SF-1, transactivation. shares compounds with DAX1 inh-1. HEK293 StAR-luciferase, SF-1 AF2 mutant. inhibition, % at 6.8 µM. 2,400 compounds, 78% hits. AID 652136, 2013;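 active = inhibition above the mean of all tested compounds plus 3 SD, cut at about 3% in these data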
LXR ag – LXR agonists, Gal4 luciferase reporter, confirmation, counter-screen for hcDAF-12 agonist project, cell-based, luminescence, HEK293, H. contortus campaign; HEK293 Gal4-LXR tk-luc reporter, 24 h; normalized: DMSO 0%, positive control 100%; shares compounds with hcDAF12 agonist; AID 743027, 2013; activation, % at 6.8 µM; 3,400 tested, under 10 active;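 active = mean percent activation of the reporter above a cutoff set as the average over tested compounds plus their standard deviation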
hcDAF12 conf – H. contortus DAF-12 receptor agonists, confirmation, cell-based, luminescence, HEK293, lit1-tk-luc, triplicate | shares compounds with hcDAF12 agonist | HEK293 hcDAF-12 lit1-tk-luc reporter; % of Δ7-dafachronic acid response | activation, % at 6.8 µM | 3,400 compounds, 61% hits;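 active = mean activation across triplicate tests above the threshold derived from the earlier primary screen, cut at about 5.5% in these data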
hgDAF12 ag – H. glycines DAF-12 receptor agonists, confirmation, cell-based, luminescence, HEK293, GAL4-LBD fusion; HEK293 GAL4-hgDAF12 luciferase reporter, agonist mode; percent of butyrate response; 3,300 compounds, 80% hits; shares compounds with hgDAF12 agonist; activation, % at 6.8 µM;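 active = mean activation over triplicate wells above the hit cutoff derived from the earlier primary screen, cut at about 11% in these data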
LXR ag 2 – LXR agonists, Gal4 luciferase reporter, confirmation, counter-screen for hgDAF-12 agonist project, cell-based, luminescence, HEK293, H. glycines campaign; shares compounds with hgDAF12 agonist; 24 h; activation, % at 6.8 µM; 3,300 tested, under 10 active;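 active = mean activation of the triplicate above a set limit carried over from the primary screen, none filed active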
Large screens that a line does not name were inactive (follow-up assays come after a bar, where shown). Only some compounds are listed: those with a hit (about 4.5% of all), similar ones and a draw of the others.

N#CCOc1ccccc1/C=C/c1nc2ccccc2c(=O)[nH]1	none
O=C(Nc1ccc(F)cc1)/C(Cl)=C/c1ccccc1	hgDAF12 agonist 24.6, DAX1 inh-1 4.6, ssDAF-12 act 2.2, DAX1 inh-2 9.9 | DAX1 inh confirm 13.2 | SF1 mutant ctr 10.0 | hgDAF12 ag 20.0 | LXR ag 2 inactive
O=C(NNCc1ccccc1)c1ccccn1	hgDAF12 agonist 19, DAX1 inh-1 7.8 | DAX1 inh confirm 9.2 | SF1 mutant ctr 4.7 | hgDAF12 ag 14 | LXR ag 2 inactive
c1ccc2sc(-n3cc(C4CCCCC4)nn3)nc2c1	hgDAF12 agonist 26.2, DAX1 inh-1 9.2, hcDAF12 agonist 6.6, ssDAF-12 act 1.3 (no result: GAA850 FXN act, DAX1 inh-2) | DAX1 inh confirm 15.4 | SF1 mutant ctr 8.7 | LXR ag inactive | hcDAF12 conf 5.9 | hgDAF12 ag 25.0 | LXR ag 2 inactive
CN(CCC#N)c1ccc(/C=C(\C#N)c2ccccn2)cc1	hgDAF12 agonist 23.0, DAX1 inh-1 5.7, hcDAF12 agonist 16.9, ssDAF-12 act 2.1 | DAX1 inh confirm 11.9 | SF1 mutant ctr inactive | LXR ag inactive | hcDAF12 conf inactive | hgDAF12 ag 14.8 | LXR ag 2 inactive
Cc1ccc(C2=Nc3ccccc3N=C(c3ccc([N+](=O)[O-])cc3)C2)c(O)c1	none
O=C(CC(=O)c1ccccn1)c1ccccc1	hgDAF12 agonist 14, DAX1 inh-1 6.0 | DAX1 inh confirm 8.6 | SF1 mutant ctr 5.2 | hgDAF12 ag 16 | LXR ag 2 inactive
COc1ccc2nc(NC(=O)C3CCCO3)sc2c1 (stereo not given)	hgDAF12 agonist 15.3, DAX1 inh-1 5.8, DAX1 inh-2 4.3 | DAX1 inh confirm 11.1 | SF1 mutant ctr 6.1 | hgDAF12 ag 11.8 | LXR ag 2 inactive
C=CCNC(=O)c1ccc2c3n(nc2c1)-c1ccccc1CO3	none
COc1ccc(-c2cc(=O)oc3c(C)c(OCC(=O)Nc4cccnc4)ccc23)cc1	none
O=C(/C=C/[C@H]1O[C@@H](n2ccc(=O)[nH]c2=O)[C@H](O)[C@@H]1O)NC(c1ccccc1)c1ccccc1	none (no result: GAA850 FXN act, DAX1 inh-2)
O=C(NC1CCCC1)C1CCCN1C(=O)Nc1ccccc1Cl (stereo not given)	none
O=C(CNC(=O)c1ccc(Cl)cc1)OCC(=O)c1ccccc1	none
O=C(CSc1ccccc1Cl)N1CCOCC1	none
O=C(O)C(=O)/C(=C\c1ccc(Cl)cc1)c1ccc2ccccc2n1	hgDAF12 agonist 14.2, DAX1 inh-1 7.8, hcDAF12 agonist 14.1, ssDAF-12 act 2.5 | DAX1 inh confirm 9.1 | SF1 mutant ctr 4.6 | LXR ag inactive | hcDAF12 conf 11.1 | hgDAF12 ag inactive | LXR ag 2 inactive
Cc1cccc(-c2nc3cc(NC(=O)C4CCCO4)ccc3o2)c1 (stereo not given)	hgDAF12 agonist 14, DAX1 inh-1 6.8, hcDAF12 agonist 8.7, ssDAF-12 act 0.9 | DAX1 inh confirm 15 | SF1 mutant ctr 5.4 | LXR ag inactive | hcDAF12 conf 7.8 | hgDAF12 ag 12 | LXR ag 2 inactive
CCOC(=O)/C(C#N)=C\c1ccco1	none
O=C(O)CSc1nnc(-c2cccs2)n1-c1ccc(Cl)cc1	none
O=C(NCCOc1ccccc1)c1ccccc1NC(=O)C1CCCO1 (stereo not given)	hgDAF12 agonist 11, DAX1 inh-1 5.6, hcDAF12 agonist 9.0 | DAX1 inh confirm 8.3 | SF1 mutant ctr 7.3 | LXR ag inactive | hcDAF12 conf 10
Cc1ccc(-n2c(SCC(=O)c3ccc(O)c(O)c3)nnc2-c2ccccc2)cc1	none (no result: GAA850 FXN act, DAX1 inh-2)
CC(=O)c1cnc(Nc2ccccc2)s1	none
COc1ccc(-c2csc(C(C)(O)c3cccnc3)n2)cc1 (stereo not given)	none (no result: DAX1 inh-2)
O=C(OCc1nc2ccccc2s1)c1cccs1	hgDAF12 agonist 17, DAX1 inh-1 5.6, hcDAF12 agonist 10, ssDAF-12 act 1.8, DAX1 inh-2 4.9 | DAX1 inh confirm 15 | SF1 mutant ctr 6.3 | LXR ag inactive | hcDAF12 conf 13 | hgDAF12 ag 11 | LXR ag 2 inactive
Cc1ccc(NC(=O)c2cccnc2C(=O)O)nc1	none
CCOC(=O)c1sc(NC(=O)Nc2ccccc2Cl)cc1C	hgDAF12 agonist 20, DAX1 inh-1 7.8, hcDAF12 agonist 15, ssDAF-12 act 1.1 | DAX1 inh confirm 14 | SF1 mutant ctr 7.5 | LXR ag inactive | hcDAF12 conf 6.1 | hgDAF12 ag 24 | LXR ag 2 inactive
